Records with an inconclusive call do not appear. Activity calls are given as the source filed them. How the source made its calls, unless noted: active means hit-call score of the fitted dose curve at least 0.9, where 1 is the maximum; inconclusive means response in the unintended direction; inactive means score below 0.9.

The nature of assay [1]: TOX21_p53_BLA_p2_viability: Viability Assessment in the Tox21 HCT-116 p53 Agonism Beta-lactamase Assay, Phase 2 (AID 2283591).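 Further: compound exposure lasted 16 h at 37 °C; actives lower the ATP signal meaning cytotoxicity.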 Put shortly: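 HCT-116 p53-bla cells (4000/well) rested 5 h at 37C, then received compounds in DMSO (217-fold dilution) for 16 h at 37C, 5% CO2. After the CCF4 read, CellTiter-Glo was added; ATP luminescence was read after 30 min at room temperature.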

The target of assay [2] is Cellular tumor antigen p53 (Homo sapiens) (UniProt P04637). The assay is described as follows: TOX21_p53_BLA_p2_ratio: Tox21 HCT-116 p53 Agonism Beta-lactamase Assay, Ratio, Phase 2 (AID 2283592). Put shortly:
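Read-out is the blue/green (460/530 nm, 405 nm excitation) ratio after 2 h CCF4-AM loading, fitted as gain versus DMSO. Compounds, pinned at 217-fold dilution from DMSO stocks, stayed 16 h on HCT-116 beta-lactamase reporter cells seeded 5 h earlier.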

The nature of assay [3]: TOX21_p53_BLA_p3_viability: Viability Assessment in the Tox21 HCT-116 p53 Agonism Beta-lactamase Assay, Phase 3 (AID 2283593).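 Further: cells exposed to compound for 16 h before reading.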 The procedure, abridged:
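HCT-116 cells (4000/well) rested 5 h at 37C, then got DMSO compounds by pin tool (217-fold dilution) for 16 h at 37C, 5% CO2. After the bla read, CellTiter-Glo was added and luminescence read at 30 min, room temperature.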

Assay [4] can be described thus: TOX21_p53_BLA_p4_viability: Viability Assessment in the Tox21 HCT-116 p53 Agonism Beta-lactamase Assay, Phase 4 (AID 2283597).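 Further: hits lower the luminescence signal meaning cytotoxicity.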 The procedure, abridged:
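Cytotoxicity as reduced cellular ATP (CellTiter-Glo luminescence, 30 min room temperature), measured in the same wells following the CCF4 FRET p53 reading. Human HCT-116 cells received compounds in DMSO (217-fold dilution) for 16 h.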

Assay [5] is described as follows: TOX21_p53_BLA_p5_viability: Viability Assessment in the Tox21 HCT-116 p53 Agonism Beta-lactamase Assay, Phase 5 (AID 2283600). The procedure, abridged:
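Viability came from CellTiter-Glo ATP luminescence, read after 30 min at room temperature. Before this, HCT-116 p53-bla cells (4000/well) had 16 hours of compound exposure at 37C, with DMSO stocks diluted 217-fold on transfer.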

For assay [6], the target named is Cellular tumor antigen p53 (Homo sapiens) (UniProt P04637). As to the kind of experiment: TOX21_p53_BLA_p4_ratio: Tox21 HCT-116 p53 Agonism Beta-lactamase Assay, Ratio, Phase 4 (AID 2283601). Put shortly:
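HCT116 cells carrying an inducible beta-lactamase reporter were plated at 4000 cells/well, rested 5 h, then exposed to compounds in DMSO (217-fold dilution) for 16 h at 37C. CCF4-AM substrate was loaded 2 h at room temperature; 460/530 nm emission ratio scored gain-of-signal versus DMSO.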

The target is the same in assay [7]. The assay is described as follows: TOX21_p53_BLA_p5_ratio: Tox21 HCT-116 p53 Agonism Beta-lactamase Assay, Ratio, Phase 5 (AID 2283599). The procedure, abridged: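 HCT-116 cells carrying a p53-inducible beta-lactamase reporter were seeded at 4000 cells/well and dosed after 5 h with compound in DMSO (217-fold dilution). After 16 h at 37C, CCF4-AM substrate was added for 2 h, and the 460/530 nm emission ratio was scored as gain-of-signal versus DMSO.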

A short description of assay [8]: ACEA_ER_AUC_viability: ACEA Biosciences xCELLigence Real-Time Cell Analysis on Estrogen Receptor Agonism for Viability (AID 2283782).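 Further: hit means loss of impedance signal meaning reduced cell growth or viability.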 Put shortly:
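Continuous-exposure impedance cell analysis uses T-47D cells in charcoal-stripped serum, eight 1:4 dilutions topping at 100 uM final, biological duplicate. Area under the growth curve at 80 h is fitted against DMSO baseline.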

The nature of assay [9]: CCTE_Harrill_HTTr_Viability_MCF7: CCTE's 6-hour Cell Viability Assessment for the High-Throughput Transcriptomics (HTTr) Platform, in MCF-7 cells cultured in DMEM + 10% fetal bovine serum, Harrill Lab (AID 2284010; active means hit-call score of the fitted dose curve at least 0.9, where 1 is the maximum; inactive means score below 0.9). The procedure, abridged: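 Read-out is propidium iodide gain of signal by high-content imaging, reflecting membrane integrity loss. Measurements are taken 6 h after dosing, eight concentrations per chemical, with DMSO serving as baseline for bidirectional curve fitting.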

Assay [10] in a line: CCTE_Harrill_HTTr_Apoptosis_MCF7: CCTE's 6-hour Apoptosis Assessment for the High-Throughput Transcriptomics (HTTr) Platform, in MCF-7 cells cultured in DMEM + 10% fetal bovine serum, Harrill Lab (AID 2284011; active means hit-call score of the fitted dose curve at least 0.9, where 1 is the maximum; inactive means score below 0.9). Put shortly:
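High-content imaging of CellEvent Caspase 3/7 Green signal follows a six-hour exposure, with eight concentrations per chemical. MCF-7 cells grown in DMEM plus 10% fetal bovine serum; activity fitted in both directions against DMSO.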

Sequence of Cellular tumor antigen p53 (Homo sapiens) (P04637 whole entry, looked up): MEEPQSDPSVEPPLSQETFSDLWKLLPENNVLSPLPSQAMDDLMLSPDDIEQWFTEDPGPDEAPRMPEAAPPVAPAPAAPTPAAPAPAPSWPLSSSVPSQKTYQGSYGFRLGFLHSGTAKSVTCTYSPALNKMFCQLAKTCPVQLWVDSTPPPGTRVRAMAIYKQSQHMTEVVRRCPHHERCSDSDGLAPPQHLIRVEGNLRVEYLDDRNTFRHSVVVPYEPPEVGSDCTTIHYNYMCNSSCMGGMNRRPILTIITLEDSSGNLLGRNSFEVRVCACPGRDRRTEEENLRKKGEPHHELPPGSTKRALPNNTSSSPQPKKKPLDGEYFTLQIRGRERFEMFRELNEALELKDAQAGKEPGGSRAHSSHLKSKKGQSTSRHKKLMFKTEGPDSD

Turning to `CN(C(=O)CO)c1c(I)c(C(=O)NCC(O)CO)c(I)c(C(=O)NCC(O)CO)c1I` (stereo not given), the result in assay [1], in [2], in assay [3], in [4], in assay [5] and in assay [6] was inactive.
Consider `O=C1OC2(c3ccc(O)cc3Oc3cc(O)ccc32)c2ccc(N=C=S)cc21`, for which the molecule was called inactive in assay [1], in [2], in assay [3], in assay [4], in [5] and in [6].
Take `COC(=O)C1CC(=O)C(C(=O)OC)CC1=O` (stereo not given): the call in [1], in assay [2], in assay [3], in assay [4] and in assay [6] was inactive.
For the molecule `Cc1cc(-c2ccccc2)nnc1NCCN1CCOCC1`, the call in [1], in assay [2], in assay [3] and in [7] was inactive.
Regarding `C=C(C)C(=O)OCCNC(C)(C)C`, the outcome in assay [1], in [2], in [3], in assay [4], in assay [5] and in [8] was inactive.
Turning to `O=C(O)CCCc1c[nH]c2ccccc12`, the result in [1], in assay [2], in assay [3], in assay [4], in assay [5] and in assay [6] was inactive. Besides, the molecule was called inactive in assay [8], in assay [9] and in assay [10].
Regarding `O=C(O)CSCC(=O)NC1CCSC1=O` (stereo not given), the molecule was classed as inactive in assay [1], in assay [2], in [3] and in assay [7].
As to `CO[Si](OC)(OC)OC`, the outcome in [1], in assay [2], in [3] and in [7] was inactive.
On to `Cc1nccn1CC1CCc2c(c3ccccc3n2C)C1=O` (stereo not given), for which the call in [1], in assay [2], in [3], in [4], in [5] and in [6] was inactive.
In the case of `CCN(CC)S(=O)(=O)c1ccc(C(=O)O)cc1`, the result in assay [1], in assay [2], in assay [3] and in assay [7] was inactive.
For `CCC(=O)c1ccc2c(c1)N(CCCN1CCN(CCO)CC1)c1ccccc1S2`, the call in [1], in assay [2], in assay [3], in assay [5] and in assay [6] was inactive. Further, the AC50 in [4] is 33.3 µM (active).
On to `CCN1CCN(c2cc3c(cc2F)c(=O)c(C(=O)O)cn3C2CC2)CC1`, for which the molecule was classed as inactive in assay [1], in [2], in assay [3], in [7] and in assay [5].
Regarding `CCOC(=O)[C@H](CCc1ccccc1)N[C@@H](C)C(=O)N(CC(=O)O)C1Cc2ccccc2C1`, the molecule was classed as inactive in assay [1], in assay [2], in assay [3], in assay [5] and in assay [6]. Also, the AC50 in assay [4] is 7.13 µM (active).
On to `C=C(C)C(=O)OCCCCCCCCCCCCC`, for which the result in assay [1], in assay [2], in assay [3], in assay [4] and in assay [6] was inactive.
As to `N[C@H]1C(O)O[C@H](CO)[C@@H](O)[C@@H]1O` (stereo not given in full), the call in assay [1], in assay [2], in assay [3], in [7], in [5] and in assay [6] was inactive.
For `CCC(=O)OCC(=O)[C@@]1(OC(=O)CC)[C@H](C)C[C@H]2[C@H]3[C@H]([C@@H](O)C[C@@]21C)[C@@]1(C)C=CC(=O)C=C1C[C@H]3Cl`, the molecule was called inactive in assay [1], in assay [2], in [3], in assay [7], in assay [5] and in [6].
For `CNCCS(=O)(=O)O`, the outcome in assay [1], in assay [2], in assay [3], in [7], in assay [5] and in assay [6] was inactive.
For `O=C(CCCN1CCC(C(=O)c2ccc(F)cc2)CC1)c1ccc(F)cc1`, the outcome in [1], in assay [2], in [3], in [4], in assay [5] and in assay [6] was inactive.

Usually AC50 stands for the concentration at which the activity in the assay is half-maximal.

Values taken from PubChem BioAssay (EPA / NIEHS).
